Screening results from PubChem BioAssay.
Sampled rows, rich in hits. Any-hit rate of the full collection: about 1.7%.
TrxR1 substrate = is turned over as a substrate by rat TrxR1; Potency, µM (top dose mostly 114 µM), without a hit: top-dose activity change, negative = substrate turnover; purified TrxR1 substrate turnover, NADPH consumption readout; AID 588456; hit rate 0.01% among 390,000; note: % is set by controls: 0 for no effect and ±100 for the full control effect; nearly all actives have a fitted effect of over 50% in size
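Rat TrxR1, dispensed at 90 nM, was prereduced with 400 uM NADPH (final) for 5 min at ~22 deg C, then incubated with compound 15 min before 400 uM selenite. A first-read NADPH fluorescence drop versus no-compound background flagged substrates.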
GRP78 ERSR act = inducers of ER stress response in human glioma cells. hit rate 0.02% among 420,000. U87-MG GRP78 promoter luciferase reporter, 16 h. Potency, µM, without a hit: at the highest dose activation, most hits filed as activators; note: series mostly up to about 76 µM; % of control where 0% means no effect; nearly all actives have a fitted effect of over 35% in size
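Stably transfected U87-MG human glioma cells carrying a GRP78-based luminescent sensor were seeded at 1000 cells/well, pin-dosed with compounds and incubated 16 h. Luciferase reagent was then added, and end-point luminescence was read after 10 min at room temperature.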
mIDH1 inhibitor = blocks human mutant IDH1 R132H enzyme. O75874. IDH1-R132H enzyme, NADPH consumption, diaphorase/resazurin fluorescence. Potency, µM (series often up to 76.6 µM), for the others: top-dose activity change, negative = inhibition, actives largely listed as inhibitors. hit rate 0.093% among 390,000. AID 602179; note: % is set by controls: 0 for no effect and ±100 for the full control effect; nearly all actives have a fitted effect of over 65% in size
Target sequence (O75874 whole entry R132H, stated change not applied): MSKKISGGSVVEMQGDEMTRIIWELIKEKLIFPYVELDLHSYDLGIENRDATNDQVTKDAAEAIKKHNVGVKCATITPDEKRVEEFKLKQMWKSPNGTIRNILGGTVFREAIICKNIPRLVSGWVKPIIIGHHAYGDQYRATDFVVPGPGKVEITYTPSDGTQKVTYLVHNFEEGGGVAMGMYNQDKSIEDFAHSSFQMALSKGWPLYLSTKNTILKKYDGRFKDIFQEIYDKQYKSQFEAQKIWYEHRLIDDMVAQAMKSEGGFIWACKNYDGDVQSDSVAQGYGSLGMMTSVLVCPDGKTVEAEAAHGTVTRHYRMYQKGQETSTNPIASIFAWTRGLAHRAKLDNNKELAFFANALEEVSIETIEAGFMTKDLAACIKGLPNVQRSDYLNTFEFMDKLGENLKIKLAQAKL
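IDH1-R132H (0.5 ug/mL) preincubated 30 min with compound, then NADPH (0.016 mM) and alpha-KG (2 mM) added; 80 min at RT, pH 7.5. Remaining NADPH coupled via diaphorase/resazurin to fluorescence (540/590 nm); concentration-response curves normalized to no-enzyme control.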
12-LOX inh = ALOX12 (human) lipoxygenase inhibition; Potency, µM (titrated, usually from 108 µM), for inactives: at the top dose activity change, negative = inhibition, hits mostly inhibitors; purified 12hLO, xylenol orange hydroperoxide absorbance; hit rate 1.1% among 580,000; P18054; note: % is set by controls: 0 for no effect and ±100 for the full control effect
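Purified human 12hLO at 150 nM in 25 mM Hepes, 0.01% Triton X-100, pH 7.0, preincubated 15 min at room temperature with compound. Reaction started with 40 uM arachidonic acid, 30 min at room temperature. Hydroperoxide measured by Fe-xylenol orange, 573/405 nm absorbance ratio.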
rTrxR1 inhibitor = rat TrxR1 inhibition | recombinant rTrxR1, NADPH fluorescence consumption, selenite substrate | O89049 | Potency, µM (highest dose often 114 µM), for inactives: at the top dose activity change, negative = inhibition, actives largely listed as inhibitors | AID 588453 | hit rate 1% among 390,000; note: % is set by controls: 0 for no effect and ±100 for the full control effect; nearly all actives have a fitted effect of over 65% in size
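Rat TrxR1 (90 nM in the dispensed reagent) was pre-reduced with 400 uM NADPH for 5 min at room temperature, then incubated with compound for 15 min. After 400 uM selenite was added, NADPH fluorescence (Ex 340/Em 450 nm) was followed for 8 min.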
Anesthetic bind = candidate novel general anesthetic via apoferritin binding; P02791; apoferritin/1-aminoanthracene competitive binding, fluorescence; Potency, µM (top dose mostly 77.5 µM), for the others: top-dose activity change, negative = displacement, usual class: inhibitors; hit rate 0.074% among 350,000; AID 485281; note: % is set by controls: 0 for no effect and ±100 for the full control effect; nearly all actives have a fitted effect of over 20% in size
Target sequence (P02791 2-175 limits assumed): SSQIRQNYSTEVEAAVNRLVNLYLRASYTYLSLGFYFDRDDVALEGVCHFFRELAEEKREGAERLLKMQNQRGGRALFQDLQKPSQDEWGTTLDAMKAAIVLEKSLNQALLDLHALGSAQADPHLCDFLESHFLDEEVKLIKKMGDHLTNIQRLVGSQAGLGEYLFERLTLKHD
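In PBS, apoferritin at 10 uM is loaded with 1-AMA from a 50% saturated solution. After 10 min of compound exposure at ambient temperature, reduced 535 nm fluorescence indicates probe displacement.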
An asterisk follows results filed as active; ? = inconclusive; nt = no result shown; ! = a repeat was not active; [ ] = another dose, or the depositor's remark. Calls come from the whole dose curve; as a rule, active = well fitted curve in the direction sought with a large enough effect; inconclusive = small, poorly fitted or top-dose-only effect, or another doubt; inactive = no such curve, though single readings can be large; an effect the other way counts as inactive or inconclusive. Potency is the fitted concentration of half-maximal effect.

SMILES | TrxR1 substrate | GRP78 ERSR act | mIDH1 inhibitor | 12-LOX inh | rTrxR1 inhibitor | Anesthetic bind
COc1cc(F)ccc1NC(=O)c1ccc2ccccc2n1 | nt | nt | nt | -20% | nt | nt
Nc1c(C(=O)c2ccc(Cl)cc2)oc2ccccc12 | -10% | 4% | 6% | -11% | -9% | -2%
Cc1ccc(N2C(=O)CC(Sc3cccs3)C2=O)cc1 (centres undefined) | -6% | 1% | 2% | 276% | 79µM* | ?
C=CCCC(CN1CCCOCC1)Oc1nccc(C)n1 (centres undefined) | nt | nt | nt | 3% | nt | nt
COc1ccc(S(=O)(=O)N2CN(Cc3ccco3)c3nc4ccccc4nc32)cc1 | 22% | ? | 15% | -9% | 35µM* | -11%
COc1ccccc1C(=O)N1CCN(C(=O)[C@@H](Cc2ccccc2)NC(=O)[C@H]2O[C@@H](n3ccc(=O)[nH]c3=O)[C@H](O)[C@@H]2O)CC1 | nt | nt | nt | -3% | nt | nt
Oc1c(I)cc(I)c2cccnc12 | 12% | -3% | 5% | 32µM*! | -21% | 2%
CN(C)c1ccc(/C=N/NC(=O)C(O)(c2ccccc2)c2ccccc2)o1 | 0% | -4% | 1% | ? | 8.9µM* | -16%
Cc1ccc(C(=O)N2CCC(c3c[nH]c4ccccc34)(c3c[nH]c4ccccc34)CC2)cc1 | 0% | 0% | -9% | ? | 13% | 10%
C=C(C)Cn1c(SCC(=O)Nc2cc(C)ccc2C)nc2sc3c(c2c1=O)CCCC3 | 2% | -4% | 1% | 2% | 0% | -13%
C[C@H]1CN([C@@H](C)CO)C(=O)c2cc(C#CCC3CCCC3)cnc2O[C@@H]1CN(C)C(=O)CC1CC1 | nt | -3% | -4% | 45µM* | nt | nt
O=C(c1ccco1)N1CCN(CCOCCOc2cccc3ccccc23)CC1 | 5% | -4% | 0% | ? | 11%[57.1 µM] | -12%
Cc1nn(C)c2c1c(-c1ccccc1)cc(=O)n2CC(=O)NC(C)c1ccccc1 (centres undefined) | 9%[57.1 µM] | -4% | 7% | 45µM* | 21%[57.1 µM] | -1%
COc1ccc(Cl)cc1NC(=O)CSCc1cc(=O)c2cc(F)ccc2[nH]1 | nt | nt | nt | -26% | nt | nt
O=C(CCN1Cc2ccccc2C1)c1ccc2c(c1)OCCO2 | -4% | -3% | -2% | ? | 0.32µM* | -20%
COc1ccccc1CN(Cc1cc2cc3c(cc2[nH]c1=O)OCCO3)Cc1nnnn1Cc1ccco1 | 44% | -2% | -15% | -18% | 5.6µM* | 72%
CCN(Cc1ccccc1)C(=O)c1nc(-c2cccc(F)c2)n2c1CCCCC2 | -4% | -3% | 13% | -6% | 2% | 41%
C[N+](C)(C)CCN(Cc1ccc(Cl)cc1)c1ccccn1 | 12%[57.1 µM] | -3% | -1% | 16µM* | 9%[57.1 µM] | -8%
N#Cc1cccc(OCc2coc(-c3cccc(F)c3)n2)c1 | nt | nt | nt | -32% | nt | nt
COc1cccc(C(=O)N2CCc3cc(OC)c(OC)cc3C2COc2ccc3c(C)cc(=O)oc3c2)c1 (centres undefined) | 21% | -3% | -8% | 6% | -4% | -19%
COc1ccc(S(=O)(=O)N2CCCN(CC(=O)Nc3ccc(OC)c(Cl)c3)CC2)cc1 | 5% | 0% | 6% | 0% | 50µM* | 0%
C=C1C(=O)[C@]23C[C@H]1CC[C@H]2[C@]1(C)[C@@H](OC(C)=O)CC[C@@](C)(C(=O)O)[C@H]1C[C@@H]3O | nt | -13% | nt | -1% | nt | nt
COc1ccc(NC(=O)c2cc(-c3ccc[nH]3)n[nH]2)cc1F | nt | nt | nt | -15% | nt | nt
COc1cc([N+](=O)[O-])ccc1-c1ccc(/C=N\n2cnnc2)o1 | 4%[2.29 µM] | 2% | 5% | ? | 15% | 5%
CCOC(=O)c1[nH]c(C)c(/C(O)=C2\C(=O)C(=O)N(CCCN3CCOCC3)C2c2cccnc2)c1C (centres undefined) | -14% | -2% | -1% | -5% | 45µM* | -12%
SMILES | TrxR1 substrate | GRP78 ERSR act | mIDH1 inhibitor | 12-LOX inh | rTrxR1 inhibitor | Anesthetic bind
O=C(NCC(c1cccs1)N1CCOCC1)c1cc2ccccc2oc1=O (centres undefined) | -5% | -5% | -4% | 18µM*! | 2% | nt
COc1cc(-c2csc(NC3CC3)n2)ccc1OC(F)F | nt | nt | nt | 25µM* | nt | nt
O=C(NC(=S)Nc1ccccc1Br)c1ccc2c(c1)OCO2 | -13% | 1% | 1% | ? | ? | -3%
COc1ccc(C2/C(=C(/O)c3ccc(C)cc3)C(=O)C(=O)N2c2ccccn2)cc1 (centres undefined) | 0%[57.1 µM] | 3% | -2% | ? | -11%[57.1 µM] | 2%
CCOC(=O)c1sc(N2C(=O)C(O)=C(C(=O)c3ccco3)C2c2ccc([N+](=O)[O-])cc2)nc1C (centres undefined) | -14% | -4% | 15% | 28µM* | -16% | nt
NS(=O)(=O)c1ccc(Nc2nc(-c3ccc(F)cc3)cs2)cc1 | -1%[57.1 µM] | 0% | 4% | 40µM* | 2%[57.1 µM] | -14%
CCN(CC)C(=O)c1cc([N+](=O)[O-])cc2c1-c1ccc([N+](=O)[O-])cc1C2=C(C#N)C#N | -4% | -4% | 3% | ? | 25µM* | -5%
COCc1cc(C[C@@H]2CC[C@H](O)[C@@H](CN(C(=O)Nc3cccc(OC)c3)C(=O)Nc3cccc(OC)c3)O2)no1 | nt | nt | nt | 12% | nt | nt
Cc1cc(Cl)ccc1NC(=S)NCc1ccc(Cl)cc1 | 5% | -3% | -7% | -27% | 10% | 5%
Cc1ccc(C(C2=C(O)CC(C)(C)CC2=O)C2C(=O)CC(C)(C)CC2=O)s1 (centres undefined) | 6% | -14% | 2% | ? | 10µM* | ?
CC(=O)C1=C(C)N(Cc2ccc(Br)cc2)C(=S)NC1c1ccc(F)cc1 (centres undefined) | nt | nt | nt | 35µM* | nt | nt
COC1=CC(=O)C(OC)=C(OC)C1=O | -9% | -14% | 22% | -6% | 50µM* | nt
NS(=O)(=O)c1ccc(NC(=S)NC(=O)c2cccs2)cc1 | -1% | 0% | -6% | -11% | 11µM* | 2%
O=C(NCc1ccc(F)cc1)c1ccc(-c2ccccc2)cc1 | nt | nt | nt | 5% | nt | nt
O=C(Cc1ccccc1)NO | 8% | -4% | nt | nt | 17% | 10%
CC(C)C(=O)NC(=S)Nc1ccccc1N1CCN(C(=O)c2ccc(Cl)cc2)CC1 | -10% | 0% | 0% | 45µM* | ? | -6%
Cc1cccc(OCCCCc2c(C)n[nH]c2C)c1 | 5%[57.1 µM] | -1% | 19% | ? | -16% | ?
